Hits are enriched below; roughly 0.58% of the tested compounds scored in any of these assays.
Cathepsin G inh – inhibitors of human cathepsin G. AID 581. inhibition, % at 5 µM (by protocol). P08311. purified enzyme, AMC-tetrapeptide fluorescence, pooled mixtures. 62,000 tested, 0.2% active;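 active = inhibition above 20% in each of the two mixture wells holding the compound; inactive = inhibition of 20% or less in either well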;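 note: 0% = enzyme control without mixture and 100% = blank lacking enzyme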
Target sequence (P08311 21-244 limits assumed): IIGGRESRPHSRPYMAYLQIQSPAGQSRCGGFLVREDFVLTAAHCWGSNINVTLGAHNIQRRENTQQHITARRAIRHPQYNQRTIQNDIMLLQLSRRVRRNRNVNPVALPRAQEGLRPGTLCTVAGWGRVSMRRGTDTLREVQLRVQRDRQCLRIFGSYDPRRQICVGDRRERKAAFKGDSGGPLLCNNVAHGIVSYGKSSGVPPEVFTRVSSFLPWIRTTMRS
C1s block – human complement C1s inhibition; P09871; purified C1s, fluorogenic AMC substrate, pooled mixtures; mean inhibition % of two 10-compound mixtures (hits give high values), % at 5 µM (by protocol); 62,000 tested, 0.16% active; AID 538;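 active = inhibition above 20% in each of the two 10-compound mixture wells holding the compound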;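 note: 0% = enzyme wells lacking compound mixture and 100% = no-enzyme blank wells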
CatS inh – blocks human cathepsin S protease activity. 62,000 tested, 0.06% active. recombinant cathepsin S, AMC dipeptide fluorescence, pooled mixtures. AID 501. inhibition, %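 (tested at 5 µM per compound within 10-compound mixtures)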; in the data active = inhibition above about 32%, passing the limit was not always enough;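 note: 0% = enzyme without compound and 100% = blank without enzyme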
Target sequence (P25774 115-331 limits assumed): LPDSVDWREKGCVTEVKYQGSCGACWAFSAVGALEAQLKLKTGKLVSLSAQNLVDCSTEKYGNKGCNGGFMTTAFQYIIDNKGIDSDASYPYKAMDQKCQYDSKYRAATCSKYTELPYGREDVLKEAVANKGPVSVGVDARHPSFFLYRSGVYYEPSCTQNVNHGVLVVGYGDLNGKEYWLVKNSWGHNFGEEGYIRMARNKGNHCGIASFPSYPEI
CatB mix inh – inhibitors of human cathepsin B in compound mixtures. 62,000 tested, 0.06% active. AID 488. inhibition, %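 (ten-compound pools at 5 µM per compound and 50 µM total)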. P07858. Purified cathepsin B, AMC dipeptide fluorescence; in the data active = inhibition above about 22%, passing the limit was not always enough;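 note: 0% = enzyme without compound and 100% = no enzyme blank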
CatB inh – human cathepsin B inhibition; inhibition, %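 (tested at 10 µM)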; AID 453; 63,000 tested, 0.1% active; purified cathepsin B, fluorogenic substrate, fluorescence; P07858; in the data active = inhibition above about 21%;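 note: 0% = enzyme with no compound and 100% = no enzyme blank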
CatL block – inhibitors of human cathepsin L. purified cathepsin L, fluorogenic substrate, fluorescence. inhibition, %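 (tested at 10 µM)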. 58,000 tested, 0.17% active; in the data active = inhibition above about 45%;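 note: 0% = enzyme with no compound and 100% = no enzyme blank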
* = called active by the depositor; ? = inconclusive; / = no result given.

SMILES	Cathepsin G inh	C1s block	CatS inh	CatB mix inh	CatB inh	CatL block
O=C(Nc1ccccc1C(F)(F)F)N1CCCCCC1	-5	3	0	39	-4	-11
CCCc1[nH]nc2c1C1(C(=O)N(C(C)C)c3ccccc31)C(C#N)=C(N)O2 (configuration not stated)	7	2	-2	0	2	5
COc1ccc(OC)c(-c2cc(C(=O)Nc3c(C)nn(Cc4ccc(Cl)cc4)c3C)no2)c1	10	11	2	1	1	25
COc1ccccc1CNC(=O)CCn1c(=O)[nH]c2ccsc2c1=O	2	3	9	7	-2	3
OC(COc1ccc2c(c1)OCO2)CN1CCc2ccccc2C1 (configuration not stated)	-3	-47	-12	-4	0	-10
O=c1/c(=C/c2cccc3ccccc23)sc2ncnn12	-8	-36	15	0	5	15
COc1ccc(C(=O)CSc2nc(C)cc(=O)[nH]2)cc1	12	13	-11	3	2	4
Nc1ccc2ncccc2c1N	/	/	/	/	7	79*
CC1CCN(S(=O)(=O)c2cccc(C(=O)NCc3cccs3)c2)CC1	16	23*	-6	4	-2	-1
CCC(C)[C@@H](NC(=O)OC(C)(C)C)c1nnc(S(=O)(=O)Cc2cccc(C)c2)o1 (some centres not stated)	10	15	3	23*	34*	76*
Cc1cc(NC(=O)c2cc3nc(C4CC4)cc(C(F)(F)F)n3n2)no1	14	22*	10	1	6	12
CCC(C)C(NCc1cccc(C)c1)C(=O)O (configuration not stated)	3	7	0	1	0	-2
CC(=O)Nc1ccc(C(=O)Nc2ccc3c(c2)OCO3)cc1	8	2	-6	4	0	-7
CSc1nc(-c2ccco2)nn1C(=O)c1cccs1	59*	68*	4	-1	1	14
COC(=O)c1ccc(C(=O)OC)c(NC(=O)c2cc3ccccc3o2)c1	/	/	/	/	2	8
CCOC(=O)c1sc(=S)n(-c2cc(F)ccc2F)c1N	3	-22	-4	0	7	104*
COC(=O)NC1CSCC1OC(=O)c1ccc(Br)cc1 (configuration not stated)	-19	-120	-20	-14	-4	9
Cc1nc(=O)c(-c2ccccc2)c(C)n1-c1ccc(O)c(C(=O)O)c1	2	-35	16	3	1	13
CCC(=O)Nc1ccc(C(=O)Nc2ccc3c(c2)OCO3)cc1	16	21*	-6	5	1	-2
O=C(Cc1cccs1)N(c1ccccc1)C1C=CS(=O)(=O)C1 (configuration not stated)	9	16	-15	4	1	14
COc1ccc2c(c1)CCc1c(C(=O)NCCc3ccc(OC)c(OC)c3)noc1-2	52	-15	-1	0	2	9
Cc1ccc2c(c1)CC1(CN2C)C(=O)OC2(CCCCC2)OC1=O	7	2	8	-2	0	-3
Cn1ncc2c1ncn1c(-c3ccccc3Cl)nnc21	9	4	3	-4	0	-11
Cc1occc1C(=O)n1nnc2ccccc21	10	-19	7	-3	11	24
COc1ccc2c(c1)CCc1c(C(=O)NCc3ccc(F)cc3)noc1-2	93*	44*	-6	4	-1	-18
SMILES	Cathepsin G inh	C1s block	CatS inh	CatB mix inh	CatB inh	CatL block
O=C(CNC(=O)c1ccco1)OC(C(=O)c1ccccc1)c1ccccc1 (configuration not stated)	-2	-9	0	?	18	78*
O=C(CCCCn1c(=O)[nH]c2ccsc2c1=O)NCc1cccnc1	27	13	2	25*	0	-1
Cn1c(CN2CCOCC2)c(C#N)c2ccccc21	-3	1	7	2	-5	3
CCCc1cc(C(=O)NCCc2ccccc2)no1	9	8	8	5	4	/
O=S(=O)(c1ccccc1F)N(Cc1ccco1)Cc1nnc(-c2ccccc2Br)o1	-2	0	-13	-3	-2	47*
Cn1cc(C(=O)NCCN2CCN(c3ccccc3F)CC2)c2c3ccccc3n(C)c2c1=O	-9	-50	-11	-2	2	-4
O=C(OCC(=O)N1CCOCC1)c1ccc[nH]c1=O	2	4	-6	2	0	4
CN1CCN(c2c3c(c(C#N)c4nc5ccccc5n24)CCCC3)CC1	/	/	/	/	-5	0
Cc1cc(C)c2c(=O)n(CC(=O)NCCCN3CCN(c4ccccc4F)CC3)sc2n1	10	14	6	7	3	65*
CCOc1ccc(CCNC(=O)Cn2c(-c3nonc3N)nc3ccccc32)cc1OCC	-6	-16	3	51*	65*	52*
Nc1cc(OC(=O)c2cccs2)nn1S(=O)(=O)c1ccccc1	32*	23	-2	69*	76*	3
Nc1nc2n(n1)C1(CCCCC1)C1=C(CCCC1)N2	-8	-20	13	69*	39*	4
CCSc1ccccc1C(=O)n1nnc2ccccc21	35*	39*	-6	30*	32*	3
Cc1ccc(NC(=O)CCn2nc(C)cc2C)c(C)c1	10	5	12	4	3	-1
Cc1ccc(C(C)C)c(OCc2nc(-c3nonc3N)no2)c1	9	-8	-2	8	22*	/
Cc1cc(NS(=O)(=O)c2ccc(NC(=O)COc3ccccc3C(C)C)cc2)no1	37	25*	-8	6	5	2
CCC(=O)c1cc(F)c(N2CCN(S(=O)(=O)c3ccc(C)cc3)CC2)cc1C	7	-9	2	-6	/	/
Cc1cc(C(c2nnnn2Cc2ccccc2)N2CCOCC2)c(C)n1-c1ccc2c(c1)OCO2 (configuration not stated)	11	11	13	10	6	14
CN1CCN(S(=O)(=O)c2ccc(Br)s2)CC1	-3	-2	9	1	3	97*
COc1ccc(CSc2nnc3n(C)c(=O)c4c5c(sc4n23)CCCC5)cc1	/	/	/	/	2	8
CCCNC(=O)c1noc2c1CCc1ccccc1-2	61*	8	-2	4	5	/
COC(=O)c1ccc(OC(=O)c2ccco2)cc1	5	34*	-6	1	0	-10
O=S(=O)(Nc1nnc(-c2ccccc2)s1)c1ccc(Cl)cc1	8	12	-1	8	7	105*
CCN(CC)c1ccc(/C=N/n2c(=S)[nH]nc(C)c2=O)cc1	6	12	-6	2	7	104*
CCOC(=O)c1sc(=NC(=O)c2ccc(S(=O)(=O)N3CC(C)OC(C)C3)cc2)n(C)c1C (configuration not stated)	3	-6	-2	2	43*	-14
O=C(NCc1ccco1)c1cc2nc(C3CC3)cc(C(F)(F)F)n2n1	2	2	-4	5	-3	0
COc1ccc2c(c1)CCc1c(C(=O)Nc3ccc(OC)c(OC)c3)noc1-2	37*	19	-4	5	-1	-1
COc1ccc(-c2nc(SC)n(C(=O)c3ccco3)n2)cc1	20*	63*	13	5	5	/

From PubChem
